This is part of a sample that, as a whole, favours compounds with a hit. Of some 83,000 tested, about 20% had one in any assay.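 For each line, cells grew in 96-well plates with the test compound present at a single concentration for 48 hours.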 A number with no mark means an inactive call. Calls of active or inactive are those of the source. How the source made its calls: active means growth percent below 10; inactive means the rest.
Columns and labels:
Assay in all cases: NCI-60 one-dose screen, 48 h (100 = growth as untreated, 0 = no growth, -100 = all killed)
Settings in all cases: 10 µM unless noted
NCI-H23 lung = tested on: NCI-H23 lung
NCI-H226 lung = tested on: NCI-H226 lung
NCI-H322M lung = tested on: NCI-H322M lung
HOP-62 NSCLC = tested on: HOP-62 NSCLC
NCI-H460 lung = tested on: NCI-H460 lung
NCI-H522 lung = tested on: NCI-H522 lung
A549/ATCC NSCLC = tested on: A549/ATCC NSCLC
786-0 renal = tested on: 786-0 renal
COLO 205 colon = tested on: COLO 205 colon
DU-145 prostate = tested on: DU-145 prostate
K-562 leukemia = tested on: K-562 leukemia
MALME-3M melanoma = tested on: MALME-3M melanoma
MDA-MB-231 breast = tested on: MDA-MB-231 breast
SF-268 CNS = tested on: SF-268 CNS
SF-295 CNS = tested on: SF-295 CNS
SF-539 CNS = tested on: SF-539 CNS
UACC-257 melanoma = tested on: UACC-257 melanoma
M14 melanoma = tested on: M14 melanoma
HCT-15 colon = tested on: HCT-15 colon
RXF 393 renal = tested on: RXF 393 renal

`c1cnc2ccc3ncccc3c2c1` was tested, and the growth (NCI-H23 lung) was 118%, the growth (NCI-H226 lung) was 105% and the growth (NCI-H322M lung) was 117%. It also gave a growth (HOP-62 NSCLC) of 82.6%, a growth (NCI-H460 lung) of 105% and a growth (NCI-H522 lung) of 84.6%. The growth (A549/ATCC NSCLC) was 90.2%, the growth (786-0 renal) was 103% and the growth (COLO 205 colon) was 109%. For the same compound, the growth (DU-145 prostate) was 117%, the growth (K-562 leukemia) was 106% and the growth (MALME-3M melanoma) was 146%. The growth (MDA-MB-231 breast) was 114%, the growth (SF-268 CNS) was 107% and the growth (SF-295 CNS) was 113%. The growth (SF-539 CNS) was 104%, the growth (UACC-257 melanoma) was 83.5% and the growth (M14 melanoma) was 99.8%. It also gave a growth (HCT-15 colon) of 108%.
`COc1ccc2nc3cc(Cl)ccc3c(Nc3cc(C(C)C)c(O)cc3C)c2c1` gave a growth (NCI-H23 lung) of 40.1%, a growth (NCI-H226 lung) of 79.5% and a growth (NCI-H322M lung) of 51.5%. For the same compound, the growth (HOP-62 NSCLC) was 58.2%, the growth (NCI-H460 lung) was 35.3% and the growth (NCI-H522 lung) was -20.1% (active). It also gave a growth (A549/ATCC NSCLC) of 14.5%, a growth (786-0 renal) of 35.5% and a growth (COLO 205 colon) of 15.7%. For the same compound, the growth (DU-145 prostate) was 52.3%, the growth (K-562 leukemia) was 19.4% and the growth (MALME-3M melanoma) was 39.3%. The growth (MDA-MB-231 breast) was 37.7%, the growth (SF-268 CNS) was 64% and the growth (SF-295 CNS) was 5.22% (active). It also gave a growth (SF-539 CNS) of 59.5%, a growth (UACC-257 melanoma) of 47% and a growth (M14 melanoma) of 56.2%. For the same compound, the growth (HCT-15 colon) was 10.6%.
`C/C(=C\CCc1ccsc1)CC/C=C(\C)CCCN1CCN(CCO)CC1` showed a growth (NCI-H23 lung) of 62.2%, a growth (NCI-H226 lung) of 67.7% and a growth (NCI-H322M lung) of 71.8%. For the same compound, the growth (HOP-62 NSCLC) was 69.1%, the growth (NCI-H460 lung) was 14.6% and the growth (NCI-H522 lung) was 71.5%. The growth (A549/ATCC NSCLC) was 44.8%, the growth (786-0 renal) was 32.8% and the growth (COLO 205 colon) was -9.2% (active). For the same compound, the growth (DU-145 prostate) was 76.4%, the growth (K-562 leukemia) was -27.4% (active) and the growth (MALME-3M melanoma) was -14.4% (active). For the same compound, the growth (MDA-MB-231 breast) was 27%, the growth (SF-268 CNS) was 71.7% and the growth (SF-295 CNS) was 35.9%. The growth (SF-539 CNS) was 57.8%, the growth (UACC-257 melanoma) was 11.4% and the growth (M14 melanoma) was 14.2%. The growth (HCT-15 colon) was -22.2% (active).
`CC(=O)NC1(C(=O)O)CCCC1` gave a growth (NCI-H23 lung) of 133%, a growth (NCI-H226 lung) of 113% and a growth (NCI-H322M lung) of 130%. For the same compound, the growth (HOP-62 NSCLC) was 117%, the growth (NCI-H460 lung) was 109% and the growth (NCI-H522 lung) was 103%. For the same compound, the growth (A549/ATCC NSCLC) was 126%, the growth (786-0 renal) was 110% and the growth (COLO 205 colon) was 125%. The growth (DU-145 prostate) was 126%, the growth (K-562 leukemia) was 96.6% and the growth (MALME-3M melanoma) was 135%. For the same compound, the growth (MDA-MB-231 breast) was 119%, the growth (SF-268 CNS) was 111% and the growth (SF-295 CNS) was 110%. For the same compound, the growth (SF-539 CNS) was 104%, the growth (UACC-257 melanoma) was 100% and the growth (M14 melanoma) was 110%. The growth (HCT-15 colon) was 112%.
`COC(=O)[C@]1(CCSC)N[C@H](c2cn(-c3ccccc3)nc2C)[C@@H]2C(=O)N(c3ccccc3)C(=O)[C@@H]21` showed a growth (NCI-H23 lung) of 94.9%, a growth (NCI-H226 lung) of 99.7% and a growth (NCI-H322M lung) of 115%. It also gave a growth (HOP-62 NSCLC) of 107%, a growth (NCI-H460 lung) of 106% and a growth (NCI-H522 lung) of 97.4%. The growth (A549/ATCC NSCLC) was 103%, the growth (786-0 renal) was 104% and the growth (COLO 205 colon) was 112%. The growth (DU-145 prostate) was 119%, the growth (MALME-3M melanoma) was 105% and the growth (MDA-MB-231 breast) was 109%. For the same compound, the growth (RXF 393 renal) was 109%, the growth (SF-268 CNS) was 114% and the growth (SF-295 CNS) was 106%. The growth (UACC-257 melanoma) was 113%, the growth (M14 melanoma) was 95.9% and the growth (HCT-15 colon) was 112%.
`Cc1c(C(N)=O)sc2c1c(=O)n(Cc1ccccc1)c1nnc(SCC(=O)Nc3ccc(Cl)cc3)n21` was tested, and the growth (NCI-H23 lung) was 57.7%, the growth (NCI-H226 lung) was 9.97% (active) and the growth (NCI-H322M lung) was 28.9%. The growth (HOP-62 NSCLC) was -6.06% (active), the growth (NCI-H460 lung) was -12.3% (active) and the growth (NCI-H522 lung) was 17.2%. For the same compound, the growth (A549/ATCC NSCLC) was 20.7%, the growth (786-0 renal) was -41.2% (active) and the growth (COLO 205 colon) was 50.7%. The growth (DU-145 prostate) was 39.5%, the growth (MALME-3M melanoma) was 15.8% and the growth (MDA-MB-231 breast) was -6.85% (active). The growth (RXF 393 renal) was 38%, the growth (SF-268 CNS) was 60.1% and the growth (SF-295 CNS) was 49.4%. It also gave a growth (UACC-257 melanoma) of 35.3%, a growth (M14 melanoma) of 40.5% and a growth (HCT-15 colon) of 82.5%.
`O[C@@H]1Cc2ccc3ccccc3c2N[C@H](c2ccoc2)C1` showed a growth (NCI-H23 lung) of 96.6%, a growth (NCI-H226 lung) of 93.5% and a growth (NCI-H322M lung) of 112%. For the same compound, the growth (HOP-62 NSCLC) was 98.8%, the growth (NCI-H460 lung) was 116% and the growth (NCI-H522 lung) was 94.8%. For the same compound, the growth (A549/ATCC NSCLC) was 100%, the growth (786-0 renal) was 108% and the growth (COLO 205 colon) was 107%. It also gave a growth (DU-145 prostate) of 112%, a growth (K-562 leukemia) of 102% and a growth (MDA-MB-231 breast) of 96.2%. The growth (RXF 393 renal) was 108%, the growth (SF-268 CNS) was 105% and the growth (SF-295 CNS) was 110%. The growth (SF-539 CNS) was 93.6%, the growth (UACC-257 melanoma) was 105% and the growth (M14 melanoma) was 101%. The growth (HCT-15 colon) was 111%.
`O=C1CC(=O)N(c2ccccc2)O1` was tested, and the growth (NCI-H23 lung) was 108%, the growth (NCI-H226 lung) was 91.2% and the growth (NCI-H322M lung) was 108%. For the same compound, the growth (HOP-62 NSCLC) was 92.3%, the growth (NCI-H460 lung) was 111% and the growth (NCI-H522 lung) was 95.6%. The growth (A549/ATCC NSCLC) was 107%, the growth (786-0 renal) was 105% and the growth (COLO 205 colon) was 92.3%. For the same compound, the growth (DU-145 prostate) was 105%, the growth (K-562 leukemia) was 111% and the growth (MDA-MB-231 breast) was 87.6%. The growth (RXF 393 renal) was 109%, the growth (SF-268 CNS) was 109% and the growth (SF-295 CNS) was 101%. It also gave a growth (SF-539 CNS) of 93.6%, a growth (UACC-257 melanoma) of 106% and a growth (M14 melanoma) of 99.9%. For the same compound, the growth (HCT-15 colon) was 102%.

— PubChem BioAssay (NCI)
